Results filed as inconclusive are left out. Activity calls are given as the source filed them. Calls follow the shape of the dose curve; as a rule, active = well fitted cell-killing curve with a large enough effect; inconclusive = small, poorly fitted or top-dose-only effect, or effect the other way; inactive = flat fitted curve, though single readings scatter.
Tested on: PA-1
Assay: Primary qHTS to identify gynecologic anti-cancer compounds using libraries of approved drugs and bioactive compounds (AID 1345084); also: nearly all actives have a fitted effect of over 55% in size
Settings: Gynecologic cancer cell panel viability, ATPlite luminescence, 48 h; series mostly up to 57.5 µM; activity change, negative = cytotoxicity: at the top concentration
How it was run: (§1)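 Cell viability after 48 h drug treatment, ATPlite luminescence readout; five doses.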
% is scaled to controls: 0 for no effect and ±100 for the full control effect.

Structure (SMILES)	activity change, negative = cytotoxicity
CCCCC(CC)CNC(=O)CC(C)OC(=O)CCC(=O)O (configuration not stated)	-2.76% (inactive)
C[C@@H]1CCC[C@H](C)N1CCCC(O)(c1ccccc1)c1ccccn1 (some centres not stated)	-5.05% (inactive)
O=C1CCCc2c(O)cccc21	0.907% (inactive)
C=CCOc1cc(Cl)ccc1C(=O)NCCN(CC)CC	-0.528% (inactive)
Cc1onc(-c2ccccc2)c1C(=O)Cl	5.1% (inactive)
CCCCCCOC(=O)NC(=N)c1ccc(NCc2nc3cc(C(=O)N(CCC(=O)OCC)c4ccccn4)ccc3n2C)cc1	-4.33% (inactive)
CCN1CCN(C(=O)N[C@@H](C(=O)N[C@@H]2C(=O)N3[C@@H]2SC(C)(C)[C@H]3C(=O)O)c2ccccc2)C(=O)C1=O	-21.8% (inactive)
Nc1nc2ccccc2n1Cc1ccc(F)cc1	-21.4% (inactive)
CCOC(=O)c1cc(=O)c2c(OCC(COc3cccc4oc(C(=O)OCC)cc(=O)c34)OC(=O)[C@@H](N)CCCCN)cccc2o1	5.51% (inactive)
CC(C)C(=O)Nc1cccc(C(F)(F)F)c1	5.38% (inactive)
C=C(C)C(=O)OCC(O)CO (configuration not stated)	2.33% (inactive)
CCCCN(CCN(CCCC)C(=O)N1CCOCC1)C(=O)N1CCOCC1	-22.4% (inactive)
CC(Oc1c(Cl)cccc1Cl)C1=NCCN1 (configuration not stated)	1.03% (inactive)
CC(=O)OC/C=C(C)/C=C/C=C(C)/C=C/C1=C(C)CCCC1(C)C	15% (inactive)
CC(C)(C)CC(=O)OCC(=O)[C@@]1(O)CC[C@H]2[C@@H]3CCC4=CC(=O)C=C[C@]4(C)[C@H]3[C@@H](O)C[C@@]21C	-7.34% (inactive)
Cc1ccc(/C=N/n2c(-c3ccccc3)csc2=S)cc1	-0.731% (inactive)
CO[C@@H]1[C@@H](O[C@@H]2O[C@H](C)[C@@H](O[C@H]3C[C@@](C)(O)[C@@H](O)[C@H](C)O3)[C@H](N(C)C)[C@H]2O)[C@@H](CC=O)C[C@@H](C)[C@@H](O[C@@H]2CC[C@H](N(C)C)[C@@H](C)O2)/C=C/C=C/C[C@@H](C)OC(=O)C[C@H]1OC(C)=O	9.53% (inactive)
N#CSCC(=O)O	-2.71% (inactive)
Cc1ccc(CCn2c3c(c4cc(Cl)ccc42)CN(C)CC3)cn1	1.74% (inactive)
CO/N=C(/C(=O)N[C@@H]1C(=O)N2C(C(=O)OCOC(=O)C(C)(C)C)=C(C)CS[C@H]12)c1csc(N)n1	1.95% (inactive)
CC(C)Cc1ccc(C(C)C(=O)OCc2ccccn2)cc1 (configuration not stated)	-0.396% (inactive)

Tested on: SKOV3
Assay: as above
Settings: Gynecologic cancer cell panel viability, ATPlite luminescence, 48 h; series mostly up to 57.5 µM; activity change, negative = cytotoxicity: at the top concentration
How it was run: as §1

Structure (SMILES)	activity change, negative = cytotoxicity
C[C@@H](C1=C(CCN(C)C)Cc2ccccc21)c1ccccn1	-9.36% (inactive)
O=C1OC2(c3ccccc31)c1cc(I)c(O)c(I)c1Oc1c2cc(I)c(O)c1I	-6.33% (inactive)
CCOCCn1c(C2CCN(CCc3ccc(C(C)(C)C(=O)O)cc3)CC2)nc2ccccc21	16.9% (inactive)
O=C(Oc1ccccc1)c1cccc(C(=O)Oc2ccccc2)c1	1.23% [at 116 µM] (inactive)
CCc1cc2cc(OC)c(OC)cc2c(Cc2ccccc2)n1	-10.6% (inactive)
CCOc1ncc(F)c(=O)[nH]1	2.09% (inactive)
COCCOCC(OC)OC	14.1% (inactive)
O=C(O)c1ccc(OCCN2CCCCC2)cc1	-0.861% (inactive)
Oc1ccccc1	9.42% (inactive)
O=C(OCCN1CCOCC1)c1cccnc1Nc1cccc(C(F)(F)F)c1	0.158% (inactive)
O=C(O)c1ccccc1Nc1cc(Cl)ccc1C(=O)O	-0.744% [at 25.3 µM] (inactive)
COc1ccc2cc(C=O)ccc2c1	3.58% (inactive)
COc1ccc2c(c1)c(CC(=O)OC/C=C(\C)CC/C=C(\C)CCC=C(C)C)c(C)n2C(=O)c1ccc(Cl)cc1	-4.21% (inactive)
O=C(O)[C@@H](O)[C@H](O)[C@H](O)[C@@H](O)C(=O)O	26.8% (inactive)
CNC(=O)c1c(I)c(NC(C)=O)c(I)c(C(=O)O)c1I	2.91% (inactive)
NCC[C@H](O)C(=O)N[C@@H]1C[C@H](N)[C@@H](O[C@H]2O[C@H](CN)[C@@H](O)[C@H](O)[C@@H]2O)[C@H](O)[C@@H]1O[C@H]1O[C@H](CO)[C@@H](O)[C@H](N)[C@@H]1O	13.9% [at 0.462 µM] (inactive)
O=C1Cc2cc(Cl)ccc2N1	19.6% (inactive)
CN(C)CCOC1=Cc2ccccc2Sc2ccc(Cl)cc21	-8.31% (inactive)

Structure (SMILES)	activity change, negative = cytotoxicity
CCCCC(CC)CNC(=O)CC(C)OC(=O)CCC(=O)O (configuration not stated)	0.555% (inactive)
C[C@@H]1CCC[C@H](C)N1CCCC(O)(c1ccccc1)c1ccccn1 (some centres not stated)	29.9% (inactive)
C=CCOc1cc(Cl)ccc1C(=O)NCCN(CC)CC	-3.53% (inactive)
Cc1onc(-c2ccccc2)c1C(=O)Cl	-4.93% (inactive)
CCCCCCOC(=O)NC(=N)c1ccc(NCc2nc3cc(C(=O)N(CCC(=O)OCC)c4ccccn4)ccc3n2C)cc1	-2.9% (inactive)
CCN1CCN(C(=O)N[C@@H](C(=O)N[C@@H]2C(=O)N3[C@@H]2SC(C)(C)[C@H]3C(=O)O)c2ccccc2)C(=O)C1=O	-4.18% (inactive)
Nc1nc2ccccc2n1Cc1ccc(F)cc1	0% (inactive)
CCOC(=O)c1cc(=O)c2c(OCC(COc3cccc4oc(C(=O)OCC)cc(=O)c34)OC(=O)[C@@H](N)CCCCN)cccc2o1	13.3% (inactive)
CC(C)C(=O)Nc1cccc(C(F)(F)F)c1	9.05% (inactive)
C=C(C)C(=O)OCC(O)CO (configuration not stated)	-1.78% (inactive)
CC(Oc1c(Cl)cccc1Cl)C1=NCCN1 (configuration not stated)	0% (inactive)
CC(=O)OC/C=C(C)/C=C/C=C(C)/C=C/C1=C(C)CCCC1(C)C	-5.87% (inactive)
CC(C)(C)CC(=O)OCC(=O)[C@@]1(O)CC[C@H]2[C@@H]3CCC4=CC(=O)C=C[C@]4(C)[C@H]3[C@@H](O)C[C@@]21C	-32.3% (inactive)
Cc1ccc(/C=N/n2c(-c3ccccc3)csc2=S)cc1	12.9% (inactive)
CO[C@@H]1[C@@H](O[C@@H]2O[C@H](C)[C@@H](O[C@H]3C[C@@](C)(O)[C@@H](O)[C@H](C)O3)[C@H](N(C)C)[C@H]2O)[C@@H](CC=O)C[C@@H](C)[C@@H](O[C@@H]2CC[C@H](N(C)C)[C@@H](C)O2)/C=C/C=C/C[C@@H](C)OC(=O)C[C@H]1OC(C)=O	-17.1% (inactive)
Cc1ccc(CCn2c3c(c4cc(Cl)ccc42)CN(C)CC3)cn1	13.7% (inactive)
CO/N=C(/C(=O)N[C@@H]1C(=O)N2C(C(=O)OCOC(=O)C(C)(C)C)=C(C)CS[C@H]12)c1csc(N)n1	1.55% (inactive)
CC(C)Cc1ccc(C(C)C(=O)OCc2ccccn2)cc1 (configuration not stated)	-0.61% (inactive)

Source: PubChem BioAssay (NCATS)
